In PubChem BioAssay (NCATS):
Inconclusive results are not listed. A call without a number means that no potency is given here. Active and inactive are the calls of the source. Calls come from the whole dose curve; as a rule, active = well fitted curve in the direction sought with a large enough effect; inconclusive = small, poorly fitted or top-dose-only effect, or another doubt; inactive = no such curve, though single readings can be large or run the other way.

Molecular target: Metallo-beta-lactamase type 2 (Klebsiella pneumoniae) (UniProt C7C422)
Sequence (C7C422 whole entry, looked up): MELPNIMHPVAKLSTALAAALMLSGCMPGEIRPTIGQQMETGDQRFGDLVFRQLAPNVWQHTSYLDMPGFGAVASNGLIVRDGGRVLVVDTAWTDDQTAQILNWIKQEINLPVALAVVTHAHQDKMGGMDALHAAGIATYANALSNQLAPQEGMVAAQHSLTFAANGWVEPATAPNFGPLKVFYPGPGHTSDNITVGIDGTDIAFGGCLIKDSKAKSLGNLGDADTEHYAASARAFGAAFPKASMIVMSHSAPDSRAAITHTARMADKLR
Experiment: qHTS to identify inhibitors of the New Delhi Metallo-beta-lactamase (NDM): assay validation screen against the NCATS LOPAC Collection (AID 1794843);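 note: nitrocefin turnover by NDM-1 measured as 485 nm absorbance at plateau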
Conditions: NDM-1 enzyme, nitrocefin hydrolysis, absorbance 485 nm; series mostly up to 38.4 µM
Method in brief: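 NDM-1 at 2 nM final in 50 mM HEPES pH 7.0, 1 uM ZnSO4, 0.01% Tween20, preincubated with LOPAC compounds pinned in DMSO; 50 uM nitrocefin (stock) added. Hydrolysis read as absorbance at 485 nm in the plateau phase.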

SMILES	Potency
COc1ccc(CCN(C)CCc2ccc(OC)c(OC)c2)cc1OC	inactive
CCCCCC[C@@H]([C@@H](C)O)n1cnc2c(N)ncnc21	inactive
CN(C)CCC(c1ccc(Br)cc1)c1ccccn1 (configuration not stated)	inactive
CC(=O)O[C@H]1Cc2ccccc2N(C(N)=O)c2ccccc21	inactive
Nc1ncnc2c1ncn2C1CCCC1	inactive
[N-]=[N+]=Nc1ccc(C(=O)CSC[C@H](NC(=O)CC[C@H](N)C(=O)O)C(=O)NCC(=O)O)cc1	inactive
NC1C=CC=C(C(=O)O)C1 (configuration not stated)	inactive
O=C(O)C1=CCCNC1	inactive
O=c1[nH]c2cc(Cl)ccc2c(O)c1-c1ccc(Oc2ccccc2)cc1	inactive
NC(=O)c1cc[n+](CC2=C(C(=O)O)N3C(=O)[C@@H](NC(=O)[C@@H](c4ccccc4)S(=O)(=O)[O-])[C@H]3SC2)cc1	inactive
NC(C(=O)N[C@@H]1C(=O)N2C(C(=O)O)=C(Cl)CS[C@H]12)c1ccccc1 (some centres not stated)	inactive
CCCCCCCC/C=C\CCCCCCCC(=O)NCCc1ccc(O)c(O)c1	inactive
COc1cc(C(O)C(=O)O)ccc1O (configuration not stated)	inactive
NCC(O)c1ccc(O)c(O)c1 (configuration not stated)	inactive
CCCCCCCCCCC(C)(C)C(=O)Nc1c(OC)cc(OC)cc1OC	inactive
CO/N=C(\C(=O)N[C@@H]1C(=O)N2C(C(=O)O)=C(CSc3nc(=O)c(O)nn3C)CSC12)c1csc(N)n1 (some centres not stated)	inactive
OCC1NCC(O)C(O)C1O (configuration not stated)	inactive
Cc1nc(N=Nc2ccc(S(=O)(=O)O)cc2S(=O)(=O)O)c(COP(=O)(O)O)c(C=O)c1O	inactive
COC(=O)C(C)(N)Cc1ccc(O)cc1 (configuration not stated)	inactive

SMILES	Potency
NC1(C(=O)O)CC1	inactive
COc1ccccc1N1CCN(CCCCNC(=O)c2ccc3ccccc3c2)CC1	inactive
CN1CCCC1CCOC(C)(c1ccccc1)c1ccc(Cl)cc1 (configuration not stated)	inactive
C#CC(N)CCC(=O)O (configuration not stated)	inactive
CCCCCCCCCCCCCCCCCCOC[C@H](COP(=O)([O-])OCC[N+](C)(C)C)OC	inactive
NCCS(=O)O	inactive
Cn1cc(C(F)(F)F)nc1-c1ccc(OCC(O)CNCCOc2ccc(O)c(C(N)=O)c2)cc1 (configuration not stated)	inactive
CC1CNCCN1S(=O)(=O)c1cccc2cnccc12 (configuration not stated)	inactive
CC(=O)[C@H]1CCC2C3CC=C4C[C@@H](OS(=O)(=O)O)CC[C@]4(C)C3CC[C@@]21C (some centres not stated)	inactive
NC(N)=NC(N)=Nc1cccc(Cl)c1	inactive
Nc1ccc(CCNc2ncnc3c2ncn3C2OC(CO)C(O)C2O)cc1 (configuration not stated)	inactive
COc1ccc(NC(=O)c2ccc(-c3ccc(-c4noc(C)n4)cc3C)cc2)cc1N1CCN(C)CC1	inactive
C[N+](C)(C)CC=O	inactive
O=c1ccn([C@@H]2O[C@H](COP(=O)(O)OP(=O)(O)O)[C@@H](O)[C@H]2O)c(=O)[nH]1	inactive
CCCn1c(=O)c2[nH]c(-c3ccc(S(=O)(=O)O)cc3)nc2n(CCC)c1=O	inactive
O=C1C2C=CC=CC2=NC(=S)N1CCN1CCC(=C(c2ccc(F)cc2)c2ccc(F)cc2)CC1 (configuration not stated)	inactive
N=S(=O)(O)Cc1noc2ccccc12	inactive
CCCOC(=O)c1c(-c2ccccc2)nc(CC)c(C(=O)SCC)c1CCC	inactive
